VACV Venus inh: vaccinia inhibition (Venus reporter); Vaccinia virus Venus reporter expression, fluorescence; Potency, µM (doses to about 36.5 µM), for the others: at the top dose activity change, negative = inhibition, hits mostly inhibitors; actives 0.46% (n = 330,000); AID 720580; calls by dose curve; tested in A549 cells; further: potency means the concentration at half of the fitted maximal effect; nearly all actives have a fitted effect of over 30% in size
FMDV antiviral: antivirals against foot and mouth disease virus; FMDV antiviral cell-based qHTS; Potency, µM (titrated, usually from 57.9 µM), without a hit: at the highest dose activity change, negative = inhibition, most hits filed as inhibitors; actives 1.2% (n = 410,000); AID 1159524; calls by dose curve; tested in HEK293T cells; further: read-out not given here; potency means the concentration at half of the fitted maximal effect; nearly all actives have a fitted effect of over 45% in size
HCV inhibitor: inhibitors of hepatitis C virus infection | Huh7.5.1 HCVcc-Cre infection, luciferase reporter, 44 h | AID 651820 | actives 3.4% (n = 340,000) | Potency, µM (top dose mostly 41.8 µM), for the others: top-dose activity change, negative = inhibition, hits mostly inhibitors; active means well fitted inhibition curve with a large enough effect; inconclusive means small, poorly fitted or top-dose-only effect, or another doubt; inactive means no such curve, though single readings can be large or run the other way; further: potency means the concentration at half of the fitted maximal effect
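Cells seeded at 1,000/well and cultured 4 h, then compounds added followed by HCVcc-Cre virus (~0.5 moi). After 44 h further culture, luciferase substrate was added, plates held 15 min at room temperature, and luminescence read for 15 sec.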
Vaccinia mCherry: vaccinia inhibition (mCherry reporter); Vaccinia virus mCherry reporter infection, fluorescence; Potency, µM (doses to about 36.5 µM), inactives show at the highest dose activity change, negative = inhibition, hits mostly inhibitors; actives 0.63% (n = 310,000); AID 720579; calls by dose curve; tested in A549 cells; further: potency means the concentration at half of the fitted maximal effect; nearly all actives have a fitted effect of over 35% in size
HCMV inh: inhibitors of human cytomegalovirus; activity change, negative = inhibition, % at 57.5 µM; HFF cells, HCMV-luciferase reporter, 72 h; active compounds read low; actives 4.5% (n = 410,000); in the data active means activity change below about -60%; inconclusive means no clear call, values can overlap the other calls; inactive means above about -39%
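After 16 h attachment at 37C, HFF cells received test compound and HCMV-luciferase (1 PFU/cell); reporter luminescence read 72 h later, data normalized against buffer-only and known inhibitor Salinomycin.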
* marks the source's active call; other numbers are inactive results; i = inactive; ? = inconclusive; nt = no result given; + = active, no number; [ ] = remark or other dose. Shown are actives, neighbours in structure and some others; about 7.3% of the full set was active somewhere. On the % scale 0 is the no-effect control and ±100 the full control effect.

SMILES	VACV Venus inh	FMDV antiviral	HCV inhibitor	Vaccinia mCherry	HCMV inh
COC(=O)c1ccc(-n2c(/C=C\c3cccc(Br)c3)nc3ccccc3c2=O)cc1	-28%	-20%	nt	?	33
CC(C)n1c(SCC(=O)c2ccc3c(c2)OCCO3)nc2c1c(=O)n(C)c(=O)n2C	6%	nt	13µM*	-7%	-19
CCn1ccc2cc(S(=O)(=O)N3CCC(C(=O)NCCOC)CC3)ccc21	4%	-14%	nt	-11%	3
CCCC(=O)OCc1cnc(C)c2oc(=O)c(C(=O)Nc3ccccc3)cc12	-3%	-11%	nt	-7%	5
COc1cccc2sc(N3CCN(C(=O)CCS(=O)(=O)c4ccc(F)cc4)CC3)nc12	-27%	20µM*	nt	-25%	-88*
CN(c1ccc(OCC(=O)Nc2nc3ccccc3s2)cc1)S(=O)(=O)c1ccccc1	nt	11µM*	?	nt	?
O=C(NC1CC1)c1cccc2c1C(=O)c1ccc(N3CCC(Cc4ccccc4)CC3)cc1S2(=O)=O	-2%	?	10µM*	-18%	-32
CCCN(CC1CC1)C(=O)CSc1nnc(-c2cc(-c3cccs3)nc3ccccc23)o1	-12%	-27%	-1%	nt	7
O=C(c1cccc(S(=O)(=O)N2CCc3ccccc32)c1)N1CCN(c2ccccc2)CC1	-10%	-12%	10µM*	-25%	?
Cc1ccc(-c2nn(-c3ccccc3)cc2/C=N/NC(=O)c2ccc(Br)o2)cc1	-15%	28µM*	-11%	nt	22
Cc1ccc(Cn2c(C(=O)O)c(CNC3CCCCCC3)c3ccc(C)cc32)cc1	-4%	-1%	nt	-1%	13
COC(OC)c1ccnc(-c2ccc(OC(C)=O)cc2)n1	-7%	11%	14%	i	-83*
Cc1ccc(CSCC(=O)Nc2ccccc2C(=O)O)cc1	nt	48%	12%	nt	-79*
OC(c1cccc(Cl)c1)(c1cccc(Cl)c1)C1CN2CCC1CC2 (stereo unspecified)	-28%	-15%	16µM*	-3%	-34
O=C(O)COc1ccccc1C(Nc1cccnc1)c1cc(Cl)c2cccnc2c1O (stereo unspecified)	-2%	-6%	2%	-2%	nt
CC(C)c1nnc(NC(=O)CCS(=O)(=O)Cc2ccccc2)s1	-11%	-11%	12%	-20%	8
CCS(=O)(=O)c1ccc(C(=O)Nc2cccc(Cl)c2)c(Cl)c1Cl	?	28µM*	?	nt	?
N#Cc1c(-c2ccco2)cc(C2CC2)nc1N	nt	-15%	25µM*	nt	-22
NC(=S)Nc1nc2ccccc2s1	0%	43%	14%	-16%	-108*
COC(=O)c1cc(NC(=O)C(C)c2ccc(CC(C)C)cc2)ccc1O (stereo unspecified)	-8%	-5%	11µM*	?	-79*
COc1cccc(/C=N/Nc2nc3ccccc3n3cnnc23)c1	1%	-16%	-18%	-5%	-28
COc1cc(OC)c(NC(=O)c2ccoc2C)cc1Cl	nt	1%	?	nt	19
S=C(NCC1CCCO1)Nc1ccc(Nc2ccccc2)cc1 (stereo unspecified)	-3%	-23%	?	-10%	-69*
c1cc2c(cc1-c1[nH]ncc1CN1CC3C[C@@H]4CC1C[C@H](C3)C4)OCO2	-8%	4%	8%	-27%	-69*
COc1cccc2c1C(=O)/C(=C\c1ccc(N(C)C)cc1)C2	213%	nt	nt	-24%	nt
SMILES	VACV Venus inh	FMDV antiviral	HCV inhibitor	Vaccinia mCherry	HCMV inh
COc1cc(OC)c(NC(=O)Cn2c(=O)nc(-c3ccccc3)c3ccccc32)cc1Cl	-18%	-15%	nt	-5%	10
COc1ccc(OC)c2c1C(=O)C(Cl)=C(Cl)C2=O	nt	20µM*	?	nt	-91*
O=C(CCOc1ccccc1)N(Cc1cccnc1)c1nc2c(F)cc(F)cc2s1	-3%[7.34 µM]	-16%	nt	-10%[7.34 µM]	34
Cc1cc(CNC(=O)COc2ccc(F)cc2F)c2ccccc2n1	-15%	?	?	-24%	-32
Cc1nc2cc(C(F)(F)F)ccc2n1C1CCN(CC(=O)NC(C)(C)C)CC1	nt	-17%	-9%	nt	-82*
CC(C)OC(=O)CSc1nnc2c(n1)[nH]c1ccc(F)cc12	nt	?	-26%	nt	-88*
COc1cc(CN2CCOc3ccc(CN4CCC(Oc5cccnc5)CC4)cc3C2)ccc1F	-10%	?	nt	-17%	nt
COc1ccc(NS(=O)(=O)c2cc(NC(=O)[C@H](C)NC(N)=O)ccc2N2CCCC2)cc1	-16%	29%	?	-20%	-85*
O=C1C(=C(c2ccccc2)N2CCOCC2)Cc2ccccc21	11µM*	8.9µM*	nt	?	-99*
Oc1ccccc1-c1cc(-c2ccccc2Cl)[nH]n1	?	-20%	-23%	?	135
COc1ccc(CCNC(=O)/C=C\c2ccccc2)cc1OC	-12%	0%	-5%	-14%	?
CC(C)(C)n1nnnc1C(c1cccs1)N(Cc1ccccc1)Cc1ccco1 (stereo unspecified)	?	?	11µM*	-10%[1.46 µM]	-35
O=C(NCc1ccc(F)c(F)c1)c1ccc(-c2ccc(F)c(F)c2)c2ccoc12	-20%	-21%	nt	-28%	-8
O=[N+]([O-])c1ccc2c(c1)Cc1cc(F)ccc1-2	2%	-5%	-16%	-3%	-94*
O=c1[nH]c(SCc2ccc(Br)cc2)nc2c1CCCC2	2%	-20%	nt	-2%	2

Assay outcomes deposited in PubChem BioAssay by National Center for Advancing Translational Sciences (NCATS).
